Shown are actives, neighbours in structure and some others; about 2.9% of the full set was active somewhere.
PvdQ inh: blocks Pseudomonas aeruginosa PvdQ acylase activity; AID 488965; inhibition, % at 10 µM; hit rate 0.063% among 340,000; purified PvdQ acylase, fluorescence plate reader; in the data active = inhibition above about 30%, passing the limit was not always enough;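 also: 0% = vehicle neutral wells and 100% = reference inhibitor wells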
N-glyco inh: blocks N-linked glycosylation in D54 reporter cells | D54 ERlucT glycosylation luciferase reporter, 24 h; percent of 100 nM tunicamycin response | reporter increase, % at 12.5 µM | hit rate 0.23% among 360,000 | AID 588692;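 active = mean luciferase reporter signal, scaled so untreated is 0 and the glycosylation-blocking control 100, at or above a set limit in every replicate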;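 also: luciferase carries N-glycosylation sites so blocking glycosylation raises the light; 0% = median of neutral control wells and 100% = median of 100 nM tunicamycin wells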
Wnt act: activates Wnt/beta-catenin signaling in a reporter cell assay | activator, plate reader | activation, % at 9.35 µM | hit rate 1.2% among 300,000; in the data active = activation above about 30%, passing the limit was not always enough;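 also: 0% = neutral control wells and 100% = positive control wells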
esBAF inh: blocks esBAF chromatin remodeling in mouse ES cells. Bmi1-luciferase knock-in reporter, 24 h; 100% = twice the neutral-well signal. reporter increase, % at 12.5 µM. hit rate 2% among 350,000; in the data active = activation above about 40%;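 also: 0% = median of the plate's neutral control wells and 100% = double that signal; a rise in the Bmi1 reporter signal indicates esBAF inhibition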
MITF act: increases MITF-driven TRPM1 promoter luciferase signal; SK-MEL-5 TRPM1-promoter luciferase, 24 h; % of positive control, neutral wells = 0; activation, % at 12.5 µM; hit rate 0.75% among 300,000; AID 588334;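 active = mean activation of at least 80% with every replicate also reaching 80%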;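 also: 0% = neutral control wells and 100% = parthenolide positive control wells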
Vif imaging: blocks HIV Vif function; HEK293T cells, Vif self-association by quenched fluorescence, imaging, 24 h; inhibition, % at 7.49 µM; hit rate 0.35% among 340,000; AID 602346; in the data active = inhibition above about 50%, passing the limit was not always enough
Numbers without * were called inactive; ! = a repeat was not active.

What do the screens show for `C[C@H]1CN([C@@H](C)CO)C(=O)c2cc(NC(=O)Nc3ccc(C(F)(F)F)cc3)ccc2O[C@@H]1CN(C)C(=O)Nc1cccc2ccccc12`?
esBAF inh: -1

What do the screens show for `COc1cccc(OCc2cc(C(=O)N3CCN(c4ccccc4OC)CC3)no2)c1`?
PvdQ inh: -6; N-glyco inh: 0; Wnt act: 37*; esBAF inh: 77*; MITF act: 83*; Vif imaging: -6

Results for CCOC(=O)c1ccccc1OCc1cc(/C=N/NC(=O)c2cccnc2)ccc1OC ?
PvdQ inh: -8; N-glyco inh: 0; Wnt act: 0; esBAF inh: 2; MITF act: 0; Vif imaging: 0

How did C[C@H]1CN([C@@H](C)CO)C(=O)c2cc(C3=CCCCC3)cnc2O[C@@H]1CN(C)C(=O)c1ccccc1 do in these assays?
esBAF inh: -1

Results for CO[C@H]1CN(C)C(=O)c2ccc(NS(=O)(=O)c3ccccc3)cc2OC[C@H](C)NC[C@H]1C ?
esBAF inh: 1

What do the screens show for `O=C([C@@H]1[C@@H](CO)[C@@H]2Cn3c(ccc(C4=CCCCC4)c3=O)[C@@H]2N1Cc1nccs1)N1CCOCC1`?
esBAF inh: 1

How did Cc1ccc(-c2noc(C3CCCN(C(=O)c4ccccc4Br)C3)n2)cc1 (stereo not drawn) do in these assays?
PvdQ inh: -5; N-glyco inh: -2; Wnt act: 3; esBAF inh: 51*; MITF act: 10; Vif imaging: -4

What do the screens show for `Cc1ccc(-c2nc3sc4c(c3c(=O)n2N)CC(C)(C)OC4)cc1`?
PvdQ inh: -12; N-glyco inh: -2; Wnt act: 0; esBAF inh: 39; Vif imaging: -3

What do the screens show for `S=c1[nH]nc(-c2ccncc2)n1/N=C/c1cn(-c2ccccc2)nc1-c1ccccc1`?
N-glyco inh: 7; Wnt act: 37*; Vif imaging: -1

Results for C/C(=N\NC(=O)c1ccccc1C)c1ccc(NC(=O)c2cccs2)cc1 ?
PvdQ inh: 6; N-glyco inh: -2; esBAF inh: 53*; MITF act: 14; Vif imaging: -8

How did COc1ccc(CNC(=O)C[C@@H]2C[C@@H]3c4cc(NS(C)(=O)=O)ccc4O[C@@H]3[C@H](CO)O2)cc1 do in these assays?
esBAF inh: -5

What do the screens show for `O=C(C[C@@H]1CC[C@H]2[C@@H](COC[C@@H](O)CN2S(=O)(=O)c2cccc(Cl)c2)O1)NCCCN1CCOCC1`?
esBAF inh: -6

What do the screens show for `CCOc1cc(C(=S)N2CCOCC2)ccc1OC`?
PvdQ inh: 6; N-glyco inh: -1; Wnt act: -5; esBAF inh: -4; MITF act: -7; Vif imaging: 66*

What do the screens show for `CCC(=O)N1CCC1(C)C(=O)Nc1cc(-c2ccccc2)nn1C` (stereo not drawn)?
N-glyco inh: -2; Wnt act: 1; esBAF inh: 65*; Vif imaging: 24

Results for Cc1ccnc(NC(=O)CCCOc2cc(=O)n(C)c3ccccc23)c1 ?
PvdQ inh: -17; N-glyco inh: 26*!; Wnt act: -1; esBAF inh: -5; MITF act: -6; Vif imaging: 97*

How did CCOc1ccc(NC(=O)CN(C)C(=O)c2ccc(OCC3CCCO3)cc2)cc1OCC (stereo not drawn) do in these assays?
PvdQ inh: -19; N-glyco inh: 1; Wnt act: 2; esBAF inh: 13; MITF act: 1; Vif imaging: -3

Results for CN(C)c1ccc(C=Cc2ccnc3c(O)cccc23)cc1 ?
N-glyco inh: -8; Wnt act: -14; esBAF inh: -28; Vif imaging: 51*

What do the screens show for `Cn1c(NC(=O)C[n+]2cc(-c3ccc(F)cc3)n3c2CCC3)cc(=O)n(C)c1=O`?
PvdQ inh: -6; N-glyco inh: 1; esBAF inh: -5; MITF act: 11; Vif imaging: 4

What do the screens show for `O=C(COc1ccc(F)cc1Cl)NC1CCCCCC1`?
PvdQ inh: 4; N-glyco inh: -4; Wnt act: 40*; esBAF inh: inconclusive; MITF act: inconclusive; Vif imaging: -3

Results for Cc1ccc(S(=O)(=O)/N=C(/NC(=S)Nc2ccccc2)c2ccccc2)cc1 ?
PvdQ inh: -12; N-glyco inh: -6; Wnt act: inconclusive; esBAF inh: 55*; MITF act: 44

What do the screens show for `CNC(=O)/C(C#N)=C\c1ccc(CNS(=O)(=O)c2ccccc2)o1`?
PvdQ inh: 12; N-glyco inh: -1; MITF act: -4; Vif imaging: -4

What do the screens show for `COc1ccc(S(=O)(=O)N(C)C[C@H]2OCCCC[C@@H](C)Oc3ccc(NS(=O)(=O)c4ccc(F)cc4)cc3C(=O)N([C@@H](C)CO)C[C@@H]2C)cc1`?
esBAF inh: 1

How did O=C(CSc1cccs1)Nc1cccc2ccccc12 do in these assays?
PvdQ inh: -12; N-glyco inh: -1; Wnt act: 0; esBAF inh: 72*; MITF act: 65; Vif imaging: -10

What do the screens show for `O=C(NC(=S)NC1CCCCC1)c1ccccc1`?
PvdQ inh: -8; N-glyco inh: -1; Wnt act: 17; esBAF inh: 45*; MITF act: 53; Vif imaging: -8

How did CCOC(=O)c1ccc(N=c2scc(C)n2CC)cc1 do in these assays?
PvdQ inh: -7; N-glyco inh: -12; Wnt act: inconclusive; esBAF inh: 58*; MITF act: 52; Vif imaging: -3

Results for C/C=C/c1cnc2c(c1)C(=O)N([C@@H](C)CO)C[C@H](C)[C@@H](CN(C)C(=O)NC1CCCCC1)O2 ?
esBAF inh: 3

What do the screens show for `CCc1sc(NC(C)=O)nc1-c1ccccc1`?
PvdQ inh: 2; N-glyco inh: 5; esBAF inh: 0; MITF act: 21; Vif imaging: -6

How did COc1ccc(OC)c(Cc2nnc(CCC(=O)N3CCCCCC3)o2)c1 do in these assays?
PvdQ inh: -10; N-glyco inh: 1; Wnt act: 2; esBAF inh: 52*; MITF act: 27; Vif imaging: inconclusive

What do the screens show for `Cc1noc(C)c1-c1ccc(C(=O)NCC2CC2)c2occc12`?
N-glyco inh: 14; Wnt act: 8; esBAF inh: -2; Vif imaging: 24

Results for O=C(Nc1nc2c(Cl)ccc(Cl)c2s1)c1ccco1 ?
PvdQ inh: 11; N-glyco inh: 2; Wnt act: 11; esBAF inh: 11; Vif imaging: -12

What do the screens show for `N/C(=N\OC(=O)c1ccc2c(c1)OCO2)c1ccc(Cl)cc1`?
PvdQ inh: 12; N-glyco inh: -7; Wnt act: -2; esBAF inh: 28; MITF act: 106*

Results for O=C(OCC(=O)N1CCCCC1)c1cccs1 ?
PvdQ inh: -17; N-glyco inh: -1; Wnt act: 5; esBAF inh: 48*; MITF act: 83*; Vif imaging: 3

How did CNC(=O)C[C@H]1CC[C@H]2[C@H](COc3ccc(NC(=O)Nc4cccc(F)c4)cc3C(=O)N2C)O1 do in these assays?
esBAF inh: 1

High-throughput results: PubChem BioAssay, Broad Institute
